Compound activity (PubChem BioAssay)
mHTT CaM bind = mutant huntingtin-calmodulin interaction inhibitors – biochemical, AlphaScreen, primary screen; hit rate 3.6% among 190,000; AlphaScreen His-mHTT/GST-CaM binding, luminescence; P42858; inhibition, % at 15 µM
Target sequence (P42858 whole entry, looked up, change not shown): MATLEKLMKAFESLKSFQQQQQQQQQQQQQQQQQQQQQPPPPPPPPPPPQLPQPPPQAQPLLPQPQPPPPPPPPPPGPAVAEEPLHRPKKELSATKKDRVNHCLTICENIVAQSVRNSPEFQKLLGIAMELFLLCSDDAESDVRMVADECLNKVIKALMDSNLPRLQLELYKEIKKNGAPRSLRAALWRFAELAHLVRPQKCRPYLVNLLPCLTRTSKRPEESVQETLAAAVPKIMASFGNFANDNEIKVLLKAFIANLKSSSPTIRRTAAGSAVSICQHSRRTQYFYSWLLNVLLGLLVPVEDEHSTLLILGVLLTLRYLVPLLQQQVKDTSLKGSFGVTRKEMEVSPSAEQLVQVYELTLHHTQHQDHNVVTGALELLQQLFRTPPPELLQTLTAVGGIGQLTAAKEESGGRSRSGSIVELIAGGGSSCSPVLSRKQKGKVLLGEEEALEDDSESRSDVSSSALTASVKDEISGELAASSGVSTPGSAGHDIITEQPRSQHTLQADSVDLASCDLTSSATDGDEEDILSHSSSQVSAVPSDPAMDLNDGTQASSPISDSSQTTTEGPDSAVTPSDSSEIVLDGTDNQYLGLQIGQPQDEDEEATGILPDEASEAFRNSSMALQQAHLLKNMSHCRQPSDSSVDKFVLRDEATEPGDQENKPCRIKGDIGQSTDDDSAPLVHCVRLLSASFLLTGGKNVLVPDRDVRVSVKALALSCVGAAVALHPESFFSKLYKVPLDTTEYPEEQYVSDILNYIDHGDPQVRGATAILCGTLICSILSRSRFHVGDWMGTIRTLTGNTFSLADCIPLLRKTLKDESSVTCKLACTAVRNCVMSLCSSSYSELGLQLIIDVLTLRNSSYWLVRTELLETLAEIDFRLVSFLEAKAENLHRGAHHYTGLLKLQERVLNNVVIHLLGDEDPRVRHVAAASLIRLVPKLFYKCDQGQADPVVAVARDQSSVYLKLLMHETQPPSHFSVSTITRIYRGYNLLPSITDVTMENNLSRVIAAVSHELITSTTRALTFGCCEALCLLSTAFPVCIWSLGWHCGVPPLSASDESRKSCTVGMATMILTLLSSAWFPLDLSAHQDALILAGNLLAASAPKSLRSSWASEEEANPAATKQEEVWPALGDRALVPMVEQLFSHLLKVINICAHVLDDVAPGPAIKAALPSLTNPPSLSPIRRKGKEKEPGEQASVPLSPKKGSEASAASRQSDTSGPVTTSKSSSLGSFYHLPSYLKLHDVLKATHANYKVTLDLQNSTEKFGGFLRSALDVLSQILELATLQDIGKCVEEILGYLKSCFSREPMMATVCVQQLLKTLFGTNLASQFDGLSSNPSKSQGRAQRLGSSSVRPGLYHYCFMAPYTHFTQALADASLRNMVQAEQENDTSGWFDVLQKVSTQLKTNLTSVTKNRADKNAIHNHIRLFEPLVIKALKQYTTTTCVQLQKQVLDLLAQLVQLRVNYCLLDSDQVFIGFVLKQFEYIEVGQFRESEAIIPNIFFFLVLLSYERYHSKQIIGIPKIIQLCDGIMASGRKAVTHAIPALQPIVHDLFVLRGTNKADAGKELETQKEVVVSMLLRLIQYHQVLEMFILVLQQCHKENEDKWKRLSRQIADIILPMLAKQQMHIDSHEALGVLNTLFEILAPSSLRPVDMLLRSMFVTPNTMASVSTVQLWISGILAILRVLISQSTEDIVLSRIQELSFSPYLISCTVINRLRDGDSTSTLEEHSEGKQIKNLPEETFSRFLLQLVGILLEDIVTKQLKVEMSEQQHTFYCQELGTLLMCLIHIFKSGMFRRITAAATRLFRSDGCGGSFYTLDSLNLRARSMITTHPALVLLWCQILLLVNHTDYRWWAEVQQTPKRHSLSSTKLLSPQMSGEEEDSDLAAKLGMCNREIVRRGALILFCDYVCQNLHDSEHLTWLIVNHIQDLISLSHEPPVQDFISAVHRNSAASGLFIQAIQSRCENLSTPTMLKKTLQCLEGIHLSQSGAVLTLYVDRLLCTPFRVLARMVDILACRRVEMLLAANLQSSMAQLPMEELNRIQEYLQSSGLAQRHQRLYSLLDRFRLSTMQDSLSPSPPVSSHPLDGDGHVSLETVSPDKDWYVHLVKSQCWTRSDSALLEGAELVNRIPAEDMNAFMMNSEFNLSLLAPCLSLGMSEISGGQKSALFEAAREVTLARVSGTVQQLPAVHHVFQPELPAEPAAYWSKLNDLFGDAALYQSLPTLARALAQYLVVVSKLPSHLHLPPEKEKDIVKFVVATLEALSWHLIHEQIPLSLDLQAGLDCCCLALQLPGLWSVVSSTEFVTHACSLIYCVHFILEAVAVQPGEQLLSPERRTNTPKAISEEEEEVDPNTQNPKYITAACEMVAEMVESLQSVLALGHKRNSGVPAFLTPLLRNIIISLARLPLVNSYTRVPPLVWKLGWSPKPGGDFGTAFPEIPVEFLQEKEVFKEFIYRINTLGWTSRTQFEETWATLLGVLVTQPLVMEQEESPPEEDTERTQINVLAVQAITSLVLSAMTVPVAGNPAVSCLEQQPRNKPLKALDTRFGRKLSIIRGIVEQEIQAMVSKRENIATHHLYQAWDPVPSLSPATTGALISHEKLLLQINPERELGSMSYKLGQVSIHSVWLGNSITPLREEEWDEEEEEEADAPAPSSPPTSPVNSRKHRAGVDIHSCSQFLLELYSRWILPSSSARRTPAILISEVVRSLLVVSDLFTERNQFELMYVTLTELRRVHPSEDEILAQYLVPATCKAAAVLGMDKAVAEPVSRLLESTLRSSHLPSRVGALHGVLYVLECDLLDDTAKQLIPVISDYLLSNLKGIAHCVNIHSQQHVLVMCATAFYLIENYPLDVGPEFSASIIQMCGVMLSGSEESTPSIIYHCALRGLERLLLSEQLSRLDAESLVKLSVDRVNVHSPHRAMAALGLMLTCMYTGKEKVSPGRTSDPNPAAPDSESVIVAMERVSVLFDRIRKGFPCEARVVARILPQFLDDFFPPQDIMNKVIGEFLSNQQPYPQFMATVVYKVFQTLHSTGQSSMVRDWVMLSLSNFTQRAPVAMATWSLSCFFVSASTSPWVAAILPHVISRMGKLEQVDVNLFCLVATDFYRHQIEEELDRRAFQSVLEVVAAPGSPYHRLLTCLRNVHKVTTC
Pf apPOL inh = Pf-apPOL inhibitors, biochemical, fluorescence. inhibition, % at 10 µM. hit rate 0.25% among 210,000. Plasmodium falciparum apicoplast DNA polymerase (apPOL). Recombinant Pf-apPOL, molecular beacon fluorescence, 1.5 h
A number is an active result; ! = not confirmed by another sample. An excerpt weighted towards active compounds, which were near 3.6% of everything screened. Cut-off read from the data, not from the text of the source: active = inhibition above about 50%; inactive = the rest.

For O=C(NC(Nc1ccccc1Cl)C(Cl)(Cl)Cl)c1cccc([N+](=O)[O-])c1 (stereo not given) the results were mHTT CaM bind 74.0 and Pf apPOL inh inactive.
Screening CCC(C(=O)Nc1c2c(nn1C(C)(C)C)CSC2)c1ccccc1 (stereo not given) returned mHTT CaM bind inactive and Pf apPOL inh inactive.
Cc1c2ccccc2nc2c(F)c(F)c(F)c(F)c12 was read as mHTT CaM bind inactive and Pf apPOL inh inactive.
Screening Cc1ccc2c(c1)N(c1ccccc1C)C=C(C#N)S2(=O)=O returned mHTT CaM bind inactive and Pf apPOL inh inactive.
`COc1ccc(C(=O)N2CCC(c3nc(C(=O)N4CCCCC4)c(C)o3)CC2)cc1` gave mHTT CaM bind inactive and Pf apPOL inh inactive.
Screening Cc1nc(NCCNS(=O)(=O)c2ccccc2Cl)cc(-n2cccn2)n1 returned mHTT CaM bind inactive and Pf apPOL inh inactive.
Screening CN(C)c1ccc(N2CCC(C(=O)NCCc3c[nH]c4ccccc34)CC2)nn1 returned mHTT CaM bind 96 and Pf apPOL inh inactive.
Screening COc1cc(C(=O)O/N=C2/C=C(C(C)C)C(=O)C=C2C)cc(OC)c1OC returned mHTT CaM bind inactive and Pf apPOL inh inactive.
COc1ccc(-c2c([C@H]3[C@@H]4C=CCC[C@@]4(C)C(=O)N3Cc3ccccc3)ccc3ccccc23)cc1 was read as mHTT CaM bind 58.2 and Pf apPOL inh inactive.
Screening Brc1ccc(-c2nn3c(-c4ccccn4)nnc3s2)o1 returned mHTT CaM bind 84.7.
For CCN(CC)CN1C(=O)C(=Nc2cccc(C(F)(F)F)c2)c2ccccc21 the results were mHTT CaM bind inactive and Pf apPOL inh inactive.
For COc1ccc(C(=O)N2CCN(c3cc(C)ccc3OC)C(=O)C2C)cc1 (stereo not given) the results were mHTT CaM bind inactive and Pf apPOL inh inactive.
`Cc1noc(C)c1C1CCCN1C(=O)c1ccccc1` (stereo not given) gave mHTT CaM bind inactive and Pf apPOL inh inactive.
For CCN1CCn2cc(C(=O)N3CCN(c4ccccc4)CC3)nc2C1 the results were mHTT CaM bind inactive and Pf apPOL inh inactive.
For CNC(=O)Cc1csc(-c2ccc(F)cc2)n1 the results were mHTT CaM bind inactive and Pf apPOL inh inactive.
For CCC(=O)NCCc1csc(C2CCN(C(=O)c3ccc(F)c(Cl)c3)CC2)n1 the results were mHTT CaM bind inactive and Pf apPOL inh inactive.
`COCOCCn1cc(CN2CCS(=O)(=O)N(Cc3ccc(-c4ccccc4)cc3)C(C)C2=O)nn1` (stereo not given) gave mHTT CaM bind 59 and Pf apPOL inh inactive.
COCCN=C1Nc2ccccc2NC12CCCN(C(=O)Cc1cccc(OC)c1)C2 (stereo not given) was read as mHTT CaM bind inactive and Pf apPOL inh inactive.
For CSc1ccccc1NC(=O)Cc1csc(NC(=O)c2ncccn2)n1 the results were mHTT CaM bind 100.2 and Pf apPOL inh inactive.
For COc1cccc(S(=O)(=O)N2CCC(c3nc(C(=O)N4CCOCC4)c(C)o3)CC2)c1 the results were mHTT CaM bind inactive and Pf apPOL inh inactive.
`COc1ccc(NC(=O)N2CC3CCCN3c3ccccc32)c(OC)c1` (stereo not given) gave mHTT CaM bind 89.8 and Pf apPOL inh inactive.
`COc1cc2nc(-c3cc([N+](=O)[O-])ccc3Cl)oc(=O)c2cc1OC` gave mHTT CaM bind inactive and Pf apPOL inh inactive.
`COc1ccc(-n2nc3c(c2NC(=O)C2CCCC2)CS(=O)(=O)C3)cc1` gave mHTT CaM bind inactive and Pf apPOL inh inactive.
Screening CCCC1CCC2(CCCN2CCOC(=O)Nc2ccccc2)CC1 (stereo not given) returned mHTT CaM bind inactive and Pf apPOL inh inactive.
Screening Cc1ccc(-n2nc3c(c2NC(=O)C(C)Oc2ccccc2)CS(=O)(=O)C3)cc1 (stereo not given) returned mHTT CaM bind inactive and Pf apPOL inh inactive.
Screening COc1cc(OC)c2c(-c3ccccc3)cc(=O)oc2c1C(CC(=O)N1CCCC1)c1ccc(N(C)C)cc1 (stereo not given) returned mHTT CaM bind 90 and Pf apPOL inh inactive.
For COc1cccc(C(=O)N2CCCC2(C)CO)c1 (stereo not given) the results were mHTT CaM bind inactive and Pf apPOL inh inactive.
Screening O=C(NC(Nc1ccc(Br)cc1)C(Cl)(Cl)Cl)c1cccc([N+](=O)[O-])c1 (stereo not given) returned mHTT CaM bind 96 and Pf apPOL inh inactive.
For CC1C(=O)N(Cc2cn(Cc3ccco3)nn2)CCS(=O)(=O)N1Cc1ccc(-c2ccccc2)cc1 (stereo not given) the results were mHTT CaM bind 62.7 and Pf apPOL inh inactive.
Screening COc1ccccc1/C=C1\N=C(c2ccc(Cl)cc2Cl)OC1=O returned mHTT CaM bind inactive and Pf apPOL inh inactive.
For O=C(C1CCN(c2nc3cccnc3s2)CC1)N1CCN(C2CCCCC2)CC1 the results were mHTT CaM bind inactive and Pf apPOL inh inactive.
For COC(=O)Oc1ccc2c(=O)c(-c3ccccc3Cl)coc2c1 the results were mHTT CaM bind 61! and Pf apPOL inh inactive.
`COc1cccc(N2CC(C(=O)Nc3c(C(N)=O)oc4ccccc34)CC2=O)c1` (stereo not given) gave mHTT CaM bind 59.0 and Pf apPOL inh inactive.
CC(C)Oc1ccc(/C=C(/NC(=O)c2ccc(Br)o2)C(N)=O)cc1 was read as mHTT CaM bind inactive and Pf apPOL inh inactive.
Cc1ccc(N2NC(=O)/C(=C\c3cccc(Br)c3)C2=O)cc1C was read as mHTT CaM bind 69 and Pf apPOL inh inactive.
COc1ccc(C2=COC3(CCCN(C(=O)c4ccc(F)cc4)C3)C2)cc1 (stereo not given) was read as mHTT CaM bind inactive and Pf apPOL inh inactive.
Screening Nc1ccc(C(=O)c2ccc(N)c(N)c2)cc1N returned mHTT CaM bind inactive and Pf apPOL inh inactive.
O=[N+]([O-])c1ccc(N2CCNCC2)cc1NC1C2CC3CC(C2)CC1C3 (stereo not given) was read as mHTT CaM bind 82 and Pf apPOL inh inactive.
O=C(CNCc1ccccc1)N1c2ccccc2Sc2ccc(Cl)cc21 was read as mHTT CaM bind 97 and Pf apPOL inh inactive.
`O=C(Nc1c2c(nn1-c1cccc(Cl)c1)CS(=O)C2)c1ccccc1Cl` (stereo not given) gave mHTT CaM bind inactive and Pf apPOL inh inactive.
`CC(=O)NCCc1csc(C2CCN(C(=O)c3ccccc3F)CC2)n1` gave mHTT CaM bind inactive and Pf apPOL inh inactive.
For Cc1cccc(NC(=O)C2C(C=C(Cl)Cl)C2(C)C)c1 (stereo not given) the results were mHTT CaM bind inactive and Pf apPOL inh inactive.
COCCCNC(=O)c1ccc2c(c1)ncn2-c1ccc(C)c(Cl)c1 was read as mHTT CaM bind inactive and Pf apPOL inh inactive.
O=C(O)C1Nc2ccc([N+](=O)[O-])cc2C2C=CCC12 (stereo not given) was read as mHTT CaM bind inactive and Pf apPOL inh inactive.
O=c1cc(CO)oc(C(Nc2ccccn2)c2ccc(F)cc2)c1O (stereo not given) was read as mHTT CaM bind inactive and Pf apPOL inh inactive.
`N#CCSc1sc2c(O)cc(=O)[nH]c2c1C#N` gave mHTT CaM bind inactive.
`Cc1ccc2ccc(C(Nc3ccccn3)c3cccnc3)c(O)c2n1` (stereo not given) gave mHTT CaM bind 73.0 and Pf apPOL inh inactive.
